In all, about 3,400 compounds went through this assay and about 840 (25%) were called active. Another 11% or so got no clear call; they are omitted.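 How the source made its calls: active means fitted half-maximal concentration of signal decrease at or below twice the sample's top tested concentration; inconclusive means flat curve between -70 and -30 percent, or poor fit; inactive means flat within 30 percent, signal rise, or potency above limit.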 The list is a sample of the results. Measured potencies and affinities stand elsewhere.
assay: inhibitors of Toxoplasma growth in IFN-γ-primed HeLa – cell-based, ME49Luc, luciferase, 72 h, dose response (AID 1259418); settings: T. gondii ME49Luc in IFN-y HeLa, stronger effect = lower value, -100% = high-dose IFN-γ control wells; at 19.5 µM unless noted

Row | SMILES | max activity
1 | Cc1ccc(-c2coc(-c3ccc(NC(=O)Nc4ccc(Cl)cc4)cc3)n2)cc1 | 13.9% [at 0.16 µM] (inactive)
2 | Cc1ccc(C)c(-c2coc(-c3ccc(NC(=O)Nc4ccc(C)c(F)c4)cc3)n2)c1 | 15% (inactive)
3 | CCc1ccccc1Nc1ncnc2c1cnn2-c1ccc(OC)cc1 | 48.9% (inactive)
4 | Clc1ccc(-c2nc(N3CCN(c4ccccn4)CC3)c3ccccc3n2)cc1 | -23.4% [at 1.35 µM] (inactive)
5 | COc1ccc(-c2nc(NCc3cccc(OC)c3)c3ccccc3n2)cc1 | 17.2% (inactive)
6 | CCc1ccccc1NC(=O)N1CCN(Cc2nc(-c3ccc(C)cc3)oc2C)CC1 | 29.1% [at 10 µM] (inactive)
7 | COc1ccc(-c2nc3c(s2)CN(C(=O)Nc2ccc(Cl)cc2)CC3)cc1OC | 10.2% [at 0.16 µM] (inactive)
8 | CCOC(=O)CSC1=Nc2ccccc2C2=NC(CC(=O)NC3CCCCC3)C(=O)N12 (configuration not stated) | -18.7% [at 10 µM] (inactive)
9 | O=C1CCc2cc(S(=O)(=O)NCc3ccccc3Cl)cc3c2N1CCC3 | 22.6% [at 2.6 µM] (inactive)
10 | O=C1CCc2cc(S(=O)(=O)N3CCC(Cc4ccccc4)CC3)cc3c2N1CCC3 | 11.4% [at 1.35 µM] (inactive)
11 | O=C1CCc2cc(S(=O)(=O)NCCC(c3ccccc3)c3ccccc3)cc3c2N1CCC3 | 9.16% (inactive)
12 | CC1Cc2ccccc2N1S(=O)(=O)c1cc2c3c(c1)CCC(=O)N3CCC2 (configuration not stated) | -11.1% [at 0.35 µM] (inactive)
13 | O=C1CCc2cc(S(=O)(=O)NCc3cccs3)cc3c2N1CCC3 | 24.5% (inactive)
14 | O=C1CCc2cc(S(=O)(=O)N3CCCc4ccccc43)cc3c2N1CCC3 | -12% [at 0.35 µM] (inactive)
15 | Cc1ccc(C2=NC3(CCN(CC(=O)Nc4c(C)cccc4C)CC3)NC2=O)cc1 | 10.4% [at 0.16 µM] (inactive)
16 | COc1ccc2c(c1)NC1(CCN(C(=O)CCC3CCCC3)CC1)c1cccn1-2 | 10.2% [at 0.16 µM] (inactive)
17 | COc1ccc(C)cc1NC(=O)N1CCc2nc(-c3ccc(C)cc3)sc2C1 | -14.6% [at 0.16 µM] (inactive)
18 | CCOc1ccc(CCNc2nc(-c3ccc(OC)cc3)nc3ccccc23)cc1 | -9.19% [at 0.35 µM] (inactive)
19 | CCc1cc2c(N3CCC(C(N)=O)(N4CCCCC4)CC3)ncnc2s1 | -27.2% (inactive)
20 | CCOC(=O)CCNC(=O)Nc1ccc(-c2nc(-c3ccccc3)co2)cc1 | -13.1% [at 1.35 µM] (inactive)
21 | COC(=O)c1ccc(NC(=O)COc2nc(C)nc3ccccc23)cc1 | 16% [at 2.6 µM] (inactive)
22 | O=C(c1ccco1)N1CCN(c2nc(-c3ccc(Cl)cc3)nc3ccccc23)CC1 | 16.5% [at 0.35 µM] (inactive)
23 | O=C(c1ccco1)N1CCC2(CC1)Nc1cc(F)ccc1-n1cccc12 | 7.86% [at 0.16 µM] (inactive)
24 | Cc1ccc2c(c1C)-n1cccc1C1(CCN(C(=O)c3ccc(Cl)cc3)CC1)N2 | -11.9% [at 0.16 µM] (inactive)
25 | O=C(CC1Nc2c3ccccc3nc(=S)n2C1=O)NCCC1=CCCCC1 (configuration not stated) | 25.3% [at 0.68 µM] (inactive)
26 | Cc1ccc(CSC2=Nc3ccccc3C3=NC(CC(=O)NCc4ccco4)C(=O)N23)cc1 (configuration not stated) | 10.3% [at 0.35 µM] (inactive)

Row | SMILES | max activity
27 | O=C(CC1N=C2c3ccccc3N=C(SCc3ccccc3F)N2C1=O)NCc1ccco1 (configuration not stated) | -17.8% (inactive)
28 | CC(C)(C)c1ccc(CSC2=Nc3ccccc3C3=NC(CCC(=O)NCc4ccco4)C(=O)N23)cc1 (configuration not stated) | 15.7% [at 0.16 µM] (inactive)
29 | Cc1ccc(CSC2=Nc3ccccc3C3=NC(CCC(=O)NCc4ccco4)C(=O)N23)cc1 (configuration not stated) | 39.1% (inactive)
30 | Cc1nc(OCC(=O)Nc2cccc(Cl)c2)c2ccccc2n1 | -6.84% [at 0.35 µM] (inactive)
31 | Cc1ccc(C)c(-c2coc(-c3ccc(NC(=O)C(C)(C)C)cc3)n2)c1 | 13.3% [at 0.16 µM] (inactive)
32 | COCCN1CCN(S(=O)(=O)c2ccccc2)Cc2cccnc21 | 18.1% (inactive)
33 | COc1ccc(C)cc1NC(=O)COc1nc(C)nc2ccccc12 | 17.5% [at 0.68 µM] (inactive)
34 | COC(=O)c1ccc(Cl)cc1NC(=O)COc1nc(C)nc2ccccc12 | 29% [at 0.16 µM] (inactive)
35 | Cc1cc(C)c(NC(=O)COc2nc(C)nc3ccccc23)c(C)c1 | -16.7% [at 0.68 µM] (inactive)
36 | Cc1nc(OCC(=O)Nc2cccc(Br)c2)c2ccccc2n1 | 18% [at 0.35 µM] (inactive)
37 | COc1ccc(OC)c(NC(=O)COc2nc(C)nc3ccccc23)c1 | 27.6% [at 2.6 µM] (inactive)
38 | Cc1cc(C)cc(NC(=O)COc2nc(C)nc3ccccc23)c1 | -16.7% [at 5 µM] (inactive)
39 | CCc1cccc(C)c1NC(=O)COc1nc(C)nc2ccccc12 | 13.2% [at 0.68 µM] (inactive)
40 | CCOC(=O)c1ccccc1NC(=O)COc1nc(C)nc2ccccc12 | 26.7% [at 10 µM] (inactive)
41 | CCOc1cccc(CC(=O)N2CCC3(CC2)Nc2cc(F)ccc2-n2cccc23)c1OCC | 11.6% [at 0.35 µM] (inactive)
42 | O=C(NCCc1csc(-c2ccccc2)n1)[C@H]1CSCN1C(=O)Cc1ccc(F)cc1 | 10.7% [at 10 µM] (inactive)
43 | Cc1ccc(C)c(-c2coc(-c3ccc(NC(=O)NCc4ccc(F)cc4)cc3)n2)c1 | -8.97% [at 1.35 µM] (inactive)
44 | CCOc1ccc(C(=O)N2CCC3(CC2)Nc2ccc(C)c(C)c2-n2cccc23)cc1 | -13.2% (inactive)
45 | Cc1cccc(C(=O)Nc2c(C(=O)NCc3ccccn3)[nH]c3ccccc23)c1 | 17.8% [at 2.6 µM] (inactive)
46 | CN(C)CCN1CCC2(CCCN(C(=O)C3CCOC3)C2)C1=O (configuration not stated) | 39.4% (inactive)
47 | Cc1cccc(-c2nc(Cn3nnc(-c4nc(-c5ccccc5C)no4)c3C)c(C)o2)c1 | 5.08% [at 0.35 µM] (inactive)
48 | O=C(Nc1ccc(-c2nc(-c3cccc(Br)c3)co2)cc1)c1ccco1 | 21.7% (inactive)
49 | O=C(NCCc1csc(-c2ccccc2)n1)[C@H]1CCCN1C(=O)COc1ccccc1 | -18.8% (inactive)
50 | Cc1nc(OCC(=O)Nc2ccc(F)cc2)c2ccccc2n1 | 17.7% [at 10 µM] (inactive)
51 | Cc1nc(OCC(=O)Nc2ccc(Cl)cc2F)c2ccccc2n1 | -13% [at 0.16 µM] (inactive)
52 | Cc1nc(OCC(=O)Nc2ccccc2)c2ccccc2n1 | 12.4% [at 0.16 µM] (inactive)

Row | SMILES | max activity
53 | COc1ccc(NC(=O)COc2nc(C)nc3ccccc23)cc1 | 19.3% [at 0.68 µM] (inactive)
54 | Cc1nc(OCC(=O)Nc2ccc3c(c2)OCO3)c2ccccc2n1 | 12.1% [at 5 µM] (inactive)
55 | COc1cc(NC(=O)COc2nc(C)nc3ccccc23)cc(OC)c1 | -12.3% [at 0.35 µM] (inactive)
56 | CCc1nc(OCC(=O)NCc2ccc3c(c2)OCO3)c2ccccc2n1 | 11.9% [at 0.35 µM] (inactive)
57 | Cc1nc(OCC(=O)Nc2ccc(F)cc2F)c2ccccc2n1 | -20.9% [at 1.35 µM] (inactive)
58 | O=C(Cc1ccc(F)cc1)N1CCC2(CC1)Nc1cc(F)ccc1-n1cccc12 | 16% [at 0.16 µM] (inactive)
59 | O=C(NCc1ccccc1)Nc1ccc(-c2nc(-c3ccccc3)co2)cc1 | 42.6% (inactive)
60 | CC(C)c1cc(C2CCCN2C(=O)Cn2nc(C(F)(F)F)c3c2CCCC3)no1 (configuration not stated) | 6.95% [at 0.16 µM] (inactive)
61 | CC(C)c1cc(C2CCCN2C(=O)Cn2nc(C(F)(F)F)c3c2CCCC3)on1 (configuration not stated) | 9.58% [at 2.6 µM] (inactive)
62 | CCCc1cc(C2CCCN2C(=O)Cn2nc(C(F)(F)F)cc2C)no1 (configuration not stated) | 9.64% [at 1.35 µM] (inactive)
63 | CCc1cc(C2CCCN2C(=O)Cn2nc(C(F)(F)F)c3c2CCCC3)on1 (configuration not stated) | 14.3% [at 0.16 µM] (inactive)
64 | Cc1cc(C2CCCN2C(=O)Cn2nc(C(F)(F)F)c3c2CCCC3)on1 (configuration not stated) | -9.58% [at 0.16 µM] (inactive)
65 | Cc1cc(C2CCCN2C(=O)Cn2nc(C(F)(F)F)cc2C)no1 (configuration not stated) | 11.8% [at 2.6 µM] (inactive)
66 | COCCCNC(=O)Cn1c(=O)c(S(=O)(=O)c2ccccc2)cc2ccccc21 | -8.44% [at 0.35 µM] (inactive)
67 | Cc1ccc(-c2nc3c(s2)CN(S(=O)(=O)c2ccc(Cl)cc2)CC3)cc1 | 6.55% [at 10 µM] (inactive)
68 | COc1cccc(CC(=O)N2CCC3(CC2)Nc2cc(OC)ccc2-n2cccc23)c1 | 12.8% [at 0.35 µM] (inactive)
69 | COc1ccc(CCNc2nc(SCc3cc(=O)n4cc(Cl)ccc4n3)nc3ccccc23)cc1OC | 12.8% (inactive)
70 | Cc1ccc(Cn2c(CN3CCC(C(=O)NCc4cccnc4)CC3)cc3ccccc32)cc1 | 16.6% [at 2.6 µM] (inactive)
71 | CN1C[C@H]2CN(Cc3ccc4c(c3)OCO4)CCC[C@@]2(C(=O)O)C1 | 12.4% (inactive)
72 | COc1cccc(C(=O)N2CCC3(CC2)Nc2ccc(Cl)cc2-n2cccc23)c1 | 7.04% [at 10 µM] (inactive)
73 | Cc1cccc(OCC(=O)N2CCC(C(=O)NCCc3csc(-c4ccccc4)n3)CC2)c1 | 9.91% (inactive)
74 | CCc1cnc(N2CCc3cc(C(=O)NCC4CC4)c(N(C)C)nc3CC2)nc1 | -14.2% [at 2.6 µM] (inactive)
75 | CN(C)C(=O)c1cc2c(nc1NCC1CC1)CCN(Cc1ccccn1)CC2 | 32.5% (inactive)
76 | COc1ccc(C(=O)N2CCC3(CC2)Nc2ccc(Cl)cc2-n2cccc23)cc1OC | 9.68% [at 0.68 µM] (inactive)
77 | O=C(Nc1ccc(-c2nc(-c3ccccc3)co2)cc1)C1CCCCC1 | 11.6% [at 10 µM] (inactive)
